# Test results published in the supplement of paper PMC8975748.
# Structures can show the parent of a compound that is named as a salt. ± gives the standard deviation of the averaged measurements.
# Columns and labels:
# [1] = test system: Saccharomyces cerevisiae BY4741 SeMeCo community; test: mean cell size (pixel area) (pixels); higher = larger cells; conditions: 10 µM; 24 h; SM minimal medium
# Summary of the method: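 Mean cell pixel area per well was measured in a four-plasmid fluorescent community of Saccharomyces cerevisiae BY4741, where every plasmid complements one auxotrophy and carries a fluorescent marker. Cells from an overnight preculture at OD600 = 1.0 were diluted to OD600 = 0.3 and dispensed at 70 µl into 384-well plates acoustically predosed with drug to a final 10 µM in SM medium. Incubation lasted 24 h, followed by paraformaldehyde fixation, automated confocal imaging and analysis in Harmony. Reported figures are averaged over 3 replicates. Same SeMeCo high-content imaging drug screen: Selleck FDA-approved drugs at 10 µM, 24 h in SM medium, 384-well plates, 3 replicates.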
# [2] = test system: Saccharomyces cerevisiae BY4741 SeMeCo community; test: z-score of prototroph abundance vs DMSO median; higher = larger share of this subpopulation than in DMSO controls; conditions: 10 µM; 24 h; SM minimal medium; subpopulation (auxotrophy): Prototroph
# Summary of the method: (§1)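 Scoring was based on each subpopulation's abundance, expressed as a z-score against the vehicle-well median. A Saccharomyces cerevisiae BY4741 community with four plasmids, each restoring one auxotrophy and encoding a distinct fluorescent protein, was pre-grown overnight to OD600 1.0, diluted to 0.3, and added at 70 µl to 384-well plates acoustically predosed with library drugs (10 µM final). It then grew 24 h in minimal SM medium before paraformaldehyde fixation and automated confocal microscopy, with single-auxotroph fluorescent strains setting thresholds and autofluorescence correction.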
# [3] = test system: Saccharomyces cerevisiae BY4741 SeMeCo community; test: z-score of subpopulation abundance vs DMSO median, subpopulation auxotrophic for M; higher = larger share of this subpopulation than in DMSO controls; conditions: 10 µM; 24 h; SM minimal medium; subpopulation (auxotrophy): M
# Summary of the method: as §1
# [4] = test system: Saccharomyces cerevisiae BY4741 SeMeCo community; test: z-score of subpopulation abundance vs DMSO median, subpopulation auxotrophic for L; higher = larger share of this subpopulation than in DMSO controls; conditions: 10 µM; 24 h; SM minimal medium; subpopulation (auxotrophy): L
# Summary of the method: as §1
# [5] = test system: Saccharomyces cerevisiae BY4741 SeMeCo community; test: z-score of subpopulation abundance vs DMSO median, subpopulation auxotrophic for U; higher = larger share of this subpopulation than in DMSO controls; conditions: 10 µM; 24 h; SM minimal medium; subpopulation (auxotrophy): U
# Summary of the method: as §1
# [6] = test system: Saccharomyces cerevisiae BY4741 SeMeCo community; test: z-score of subpopulation abundance vs DMSO median, subpopulation auxotrophic for H; higher = larger share of this subpopulation than in DMSO controls; conditions: 10 µM; 24 h; SM minimal medium; subpopulation (auxotrophy): H
# Summary of the method: as §1
# [7] = test system: Saccharomyces cerevisiae BY4741 SeMeCo community; test: z-score of subpopulation abundance vs DMSO median, subpopulation auxotrophic for LU; higher = larger share of this subpopulation than in DMSO controls; conditions: 10 µM; 24 h; SM minimal medium; subpopulation (auxotrophy): LU
# Summary of the method: as §1
# [8] = test system: Saccharomyces cerevisiae BY4741 SeMeCo community; test: z-score of subpopulation abundance vs DMSO median, subpopulation auxotrophic for LM; higher = larger share of this subpopulation than in DMSO controls; conditions: 10 µM; 24 h; SM minimal medium; subpopulation (auxotrophy): LM
# Summary of the method: as §1
# [9] = test system: Saccharomyces cerevisiae BY4741 SeMeCo community; test: z-score of subpopulation abundance vs DMSO median, subpopulation auxotrophic for HM; higher = larger share of this subpopulation than in DMSO controls; conditions: 10 µM; 24 h; SM minimal medium; subpopulation (auxotrophy): HM
# Summary of the method: as §1
# [10] = test system: Saccharomyces cerevisiae BY4741 SeMeCo community; test: z-score of subpopulation abundance vs DMSO median, subpopulation auxotrophic for HU; higher = larger share of this subpopulation than in DMSO controls; conditions: 10 µM; 24 h; SM minimal medium; subpopulation (auxotrophy): HU
# Summary of the method: as §1
# [11] = test system: Saccharomyces cerevisiae BY4741 SeMeCo community; test: z-score of subpopulation abundance vs DMSO median, subpopulation auxotrophic for UM; higher = larger share of this subpopulation than in DMSO controls; conditions: 10 µM; 24 h; SM minimal medium; subpopulation (auxotrophy): UM
# Summary of the method: as §1
# [12] = test system: Saccharomyces cerevisiae BY4741 SeMeCo community; test: z-score of subpopulation abundance vs DMSO median, subpopulation auxotrophic for HLU; higher = larger share of this subpopulation than in DMSO controls; conditions: 10 µM; 24 h; SM minimal medium; subpopulation (auxotrophy): HLU
# Summary of the method: as §1
# [13] = test system: Saccharomyces cerevisiae BY4741 SeMeCo community; test: z-score of subpopulation abundance vs DMSO median, subpopulation auxotrophic for HUM; higher = larger share of this subpopulation than in DMSO controls; conditions: 10 µM; 24 h; SM minimal medium; subpopulation (auxotrophy): HUM
# Summary of the method: as §1
# [14] = test system: Saccharomyces cerevisiae BY4741 SeMeCo community; test: z-score of subpopulation abundance vs DMSO median, subpopulation auxotrophic for LUM; higher = larger share of this subpopulation than in DMSO controls; conditions: 10 µM; 24 h; SM minimal medium; subpopulation (auxotrophy): LUM
# Summary of the method: as §1
# [15] = test system: Saccharomyces cerevisiae BY4741 SeMeCo community; test: z-score of subpopulation abundance vs DMSO median, subpopulation auxotrophic for HLUM; higher = larger share of this subpopulation than in DMSO controls; conditions: 10 µM; 24 h; SM minimal medium; subpopulation (auxotrophy): HLUM
# Summary of the method: as §1
# [16] = test system: Saccharomyces cerevisiae BY4741 SeMeCo community; test: z-score of subpopulation abundance vs DMSO median, subpopulation auxotrophic for HL; higher = larger share of this subpopulation than in DMSO controls; conditions: 10 µM; 24 h; SM minimal medium; subpopulation (auxotrophy): HL
# Summary of the method: as §1
# [17] = test system: Saccharomyces cerevisiae BY4741 SeMeCo community; test: z-score of subpopulation abundance vs DMSO median, subpopulation auxotrophic for HLM; higher = larger share of this subpopulation than in DMSO controls; conditions: 10 µM; 24 h; SM minimal medium; subpopulation (auxotrophy): HLM
# Summary of the method: as §1
SMILES,mean cell size [1],z-score of prototroph abundance [2],z-score of subpopulation abundance [3],z-score of subpopulation abundance [4],z-score of subpopulation abundance [5],z-score of subpopulation abundance [6],z-score of subpopulation abundance [7],z-score of subpopulation abundance [8],z-score of subpopulation abundance [9],z-score of subpopulation abundance [10],z-score of subpopulation abundance [11],z-score of subpopulation abundance [12],z-score of subpopulation abundance [13],z-score of subpopulation abundance [14],z-score of subpopulation abundance [15],z-score of subpopulation abundance [16],z-score of subpopulation abundance [17]
CC(=O)OCC(CCn1cnc2cnc(N)nc21)COC(C)=O [Famciclovir],12.6 ± 0.22,0.55,-0.23,0.46,-0.77,0.1,-0.41,-0.17,0.41,-0.39,-0.68,-0.67,-0.82,-0.18,1.06,–,–
Nc1nc2c(ncn2COC(CO)CO)c(=O)[nH]1 [Ganciclovir],12.4 ± 0.16,-0.25,0.43,0,0.17,-0.43,-0.06,-0.15,–,-0.11,0.96,0.54,0.33,–,-0.89,-0.27,–
CCCN[C@H]1CCc2nc(N)sc2C1 [Pramipexole],12.3 ± 0.16,-0.22,-0.13,-0.15,0.72,-0.21,0.21,-0.62,0.07,1.27,0.05,0.75,0.71,0.35,0.18,0.63,–
CC1(C)S[C@@H]2[C@H](NC(=O)[C@H](C(=O)O)c3ccsc3)C(=O)N2[C@H]1C(=O)O [Ticarcillin sodium],12.4 ± 0.22,-0.89,1.32,2.72,-0.93,0.6,1.74,2.06,0.42,-0.4,-0.45,1.46,0.83,–,1.75,2.48,–
Cc1ncc([N+](=O)[O-])n1CCOC(=O)c1ccccc1 [Metronidazole Benzoate],12.382 ± 0.0058,0.95,-0.51,-0.6,-0.16,-1.17,-1.05,-0.57,0.12,–,-0.26,-1.28,-0.37,–,-0.51,-0.69,–
C#C[C@]1(O)CC[C@H]2[C@@H]3CCC4=CC(=O)CC[C@@H]4[C@H]3C(=C)C[C@@]21CC [Etonogestrel],12.4 ± 0.14,0.26,-1.48,-0.43,1.19,0.15,0.5,-0.7,-1.24,0.83,0.08,0.5,-0.52,-0.63,-0.23,-0.29,–
COc1cc(N)c(Cl)cc1C(=O)NC1CCN(CCCOc2ccc(F)cc2)CC1OC (stereo not drawn) [Cisapride hydrate],12.52 ± 0.044,–,0.32,-0.75,0.95,0.05,0.83,-0.23,0.29,1.34,–,0.05,0.84,-0.28,-0.3,-0.17,–
COC(=O)Nc1nc2cc(Sc3ccccc3)ccc2[nH]1 [Fenbendazole],12.3 ± 0.23,0.03,0.61,0.52,-0.17,0.06,-0.67,0.66,–,-0.37,0.27,-0.08,0.36,0.53,-0.28,0.48,–
Cn1c(=O)c2[nH]cnc2n(C)c1=O [Aminophylline],12.5 ± 0.19,-0.44,0.43,0.83,0.26,–,1.06,0.92,0.42,–,0.33,-0.5,0.11,0.29,-0.29,0.54,–
CO/N=C(\C(=O)N[C@@H]1C(=O)N2C(C(=O)O)=CCS[C@H]12)c1csc(N)n1 [Ceftizoxime],12.47 ± 0.084,0.78,0.26,-0.19,-0.63,-0.86,-0.12,–,–,-0.76,-0.98,-1.12,-1.23,-0.44,-0.49,-0.85,–
COc1ccc2c3c1O[C@H]1C[C@@H](O)C=C[C@@]31CCN(C)C2 [Galanthamine HBr],11.87 ± 0.11,–,1.78,-0.44,0.01,0.1,0.01,-0.06,0.96,-0.13,1.03,0.43,0.61,-0.14,-0.98,-0.01,–
C#C[C@]1(O)CC[C@H]2[C@@H]3CCC4=Cc5oncc5C[C@]4(C)[C@H]3CC[C@@]21C [Danazol],12.2 ± 0.23,0,-0.89,–,0.53,-0.48,0.13,0.04,-0.49,0.32,0.52,-0.45,0.74,0.22,-0.4,-0.13,-0.39
CN1[C@@H](CC(=O)c2ccccc2)CCC[C@H]1C[C@H](O)c1ccccc1 [Lobeline hydrochloride],12.5 ± 0.23,0.02,1.16,–,0.36,-0.65,-0.23,-0.29,0.17,-0.75,0.92,-0.94,0.22,-0.75,0.01,–,-0.48
CCCCN1CCCCC1C(=O)Nc1c(C)cccc1C (stereo not drawn) [Bupivacaine HCl],–,0.23,0.05,-0.57,–,0.67,-0.05,-0.93,–,-0.26,0.27,-0.41,-0.41,–,-0.67,-0.36,–
O=S1(=O)CCN(CN2CCS(=O)(=O)NC2)CN1 [Taurolidine],12.5 ± 0.25,0.42,-0.34,-0.57,–,-0.57,0.35,-0.78,-1.08,0.18,0.3,-0.43,–,-0.43,–,-1.35,–
